Assay results taken from the supplement of paper PMC7156485.

system: HCC1569; test: H1.0 immunofluorescence intensity relative to DMSO (% of DMSO); higher = stronger H1.0 induction, active = 140 or more; details: concentration: 10 µM; 24 h
How it was run: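 Using 384-well plates with 800 cells per well in RPMI plus 10% FBS, HCC1569 and TDF cells were exposed to compounds at 10 µM, in triplicate, for 24 h at 37 °C. Imaging of six fields per well at ×10 followed H1.0 and DAPI staining. The reported quantity, H1.0 nuclear intensity or cell number, is a median of replicates given as percent of the plate control, and HCC1569 values were smoothed for positional effects.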
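Also: TDF is a line of transformed human dermal fibroblasts of mesenchymal origin.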

Q: For CCCCCC(O)C=CC1C=CC(=O)C1CC=CCCCC(=O)O (configuration not stated) [Prostaglandin A2], which H1.0 immunofluorescence intensity is on record?
A: 104 (inactive)

Q: Which H1.0 immunofluorescence intensity does the source give for CNNCc1ccc(C(=O)NC(C)C)cc1 [Procarbazine] here?
A: 108 (inactive)

Q: Which H1.0 immunofluorescence intensity does the source give for COc1cccc(-c2cn(-c3ccc(CCN4CCC(O)CC4)cc3)c3ncnc(N)c23)c1 here?
A: 177 (active)

Q: How did the H1.0 immunofluorescence intensity turn out when CC(C)C(CO)Nc1nc(Nc2ccc(C(=O)O)c(Cl)c2)c2ncn(C(C)C)c2n1 (configuration not stated) [Purvalanol B] was run?
A: 98.7 (inactive)

Q: For COC(=O)C1=C(C)NC(C)=C([N+](=O)[O-])C1c1ccccc1C(F)(F)F (racemic), which H1.0 immunofluorescence intensity is on record?
A: 98 (inactive)

Q: With Cl.Nc1nc2ccc(OC(F)(F)F)cc2s1 [Riluzole.HCl] as the compound, how does the H1.0 immunofluorescence intensity read?
A: 94.8 (inactive)

Q: For COc1ccc2cc3[n+](cc2c1OC)CCc1cc2c(cc1-3)OCO2.Cl, which H1.0 immunofluorescence intensity is on record?
A: 101 (inactive)

Q: Which H1.0 immunofluorescence intensity does the source give for COc1ccc(Cl)cc1NC(=O)Nc1cc(C)nc2ccccc12 [N-(5-Chloro-2-methoxyphenyl)-N'-(2-methyl-4-quinolinyl)urea] here?
A: 148 (active)

Q: How did the H1.0 immunofluorescence intensity turn out when C=C1CCC(O)CC1=CC=C1CCCC2(C)C1CCC2C(C)CCC(O)C(C)(C)O [24(R),25-Dihydroxyvitamin D3] was run?
A: 93.7 (inactive)

Q: How did the H1.0 immunofluorescence intensity turn out when O=c1oc2c(O)c(O)cc3c(=O)oc4c(O)c(O)cc1c4c23 [Ellagic acid] was run?
A: 90.6 (inactive)

Q: COc1cc2nc(N(C)CCCNC(=O)C3CCCO3)nc(N)c2cc1OC (configuration not stated) [Alfuzosin] was tested. Which H1.0 immunofluorescence intensity did it give?
A: 102 (inactive)

Q: How did the H1.0 immunofluorescence intensity turn out when CC(=O)NCCc1ccc(O)c(O)c1 [N-Acetyldopamine monohydrate] was run?
A: 91.4 (inactive)
